{
  "source": "ChEMBL document CHEMBL3988442",
  "about": "“University of Dundee, Small-Polar-MMV Screening Library” (2021)",
  "note": "In all, about 38,000 compounds went through this assay and about 1,200 (3.2%) showed an effect of 50% or more. The median lay at about -58%. The entries come from a sample that favours strong results as a whole.",
  "data": [
    {"system": "Plasmodium falciparum", "assay": "Calibr Malaria Delayed Death Assay SOP", "format": "functional, organism-based", "set-up": "scale not given: in the data most compounds retested in dose-response had high values", "details": "concentration 4.99e-06 (unit not given; other assays of the set use mol/L)", "units": {"Percent Effect": "%"}, "values": [
      {"smiles": "CCCn1nnc(NCc2cc(Br)cc(Br)c2OC)n1", "Percent Effect": -108.1},
      {"smiles": "Cc1ncc(CN2CCOCC2)c2cc(C(=O)c3ccc(Br)cc3)oc12.Cl", "Percent Effect": -6.646},
      {"smiles": "CC(C)NC(=O)C1CN(C(=O)CCc2ccccc2)CC12CCOCC2", "note": "(centres undefined)", "Percent Effect": -79.45},
      {"smiles": "O=C(NC[C@H]1OC[C@@H]2CCN(Cc3ccco3)C[C@@H]21)c1ccsc1.O=C(O)C(F)(F)F", "Percent Effect": -100.7},
      {"smiles": "CO[C@H]1CCN(C2CCC2)[C@@H]2CN(Cc3ccncc3)C[C@H]12.O=C(O)C(F)(F)F.O=C(O)C(F)(F)F.O=C(O)C(F)(F)F", "Percent Effect": -45.55},
      {"smiles": "Cc1ncc(CNC(=O)CCc2ccccc2F)c(C2CCCN2C)n1", "note": "(centres undefined)", "Percent Effect": -31.11},
      {"smiles": "Fc1ccc(C2CCCCN2Cc2cc(-c3ccccn3)no2)cc1", "note": "(centres undefined)", "Percent Effect": -40.19},
      {"smiles": "Cc1cc(C(=O)N2CCn3cc(CN4CCCC4)nc3C2)no1", "Percent Effect": -104.3},
      {"smiles": "CCn1nnc2c1C(COC)CN(C(=O)Cc1ccccn1)C2", "note": "(centres undefined)", "Percent Effect": -16.62},
      {"smiles": "Cc1ccc(CNC(=O)CNCC2CCN(CCO)CC2)s1", "Percent Effect": -48.54},
      {"smiles": "CCN(CC)S(=O)(=O)NC1CCCc2nc(-c3ccccc3)ncc21", "note": "(centres undefined)", "Percent Effect": -18.05},
      {"smiles": "CN(CC(N)=O)Cc1cc(Cl)cc2cccnc12", "Percent Effect": -110.1},
      {"smiles": "CCn1ncnc1CN1CCC(CNC(=O)c2ccccc2C#N)C1", "note": "(centres undefined)", "Percent Effect": -133.7},
      {"smiles": "CN(C)C(=O)CN1CCC2(CCN(C(=O)N3CCCC3)CC2)C1=O", "Percent Effect": -157.2},
      {"smiles": "CCCn1nnc(NCc2ccc(-c3ccc(Br)cc3)o2)n1", "Percent Effect": -170.9},
      {"smiles": "O=C(O)C(F)(F)F.O=S(=O)(C1CC1)N1C[C@H]2CCC[C@@]2(COCc2ccccn2)C1", "Percent Effect": 2.137},
      {"smiles": "O=C(Cn1ccc2ccccc21)NC[C@@H]1CCCN2CCCC[C@H]12", "Percent Effect": -17.29},
      {"smiles": "O=c1oc2ccccc2n1CCCN1CCCC1c1ccc(O)cc1", "note": "(centres undefined)", "Percent Effect": 52.75},
      {"smiles": "N#Cc1cccc(OCCN2CCC(C(=O)N3CCOCC3)CC2)c1", "Percent Effect": -57.78},
      {"smiles": "Cc1ncc(CNC(C)(C)CO)c2cc(C(=O)c3ccc(Br)cc3)oc12", "Percent Effect": 36.54},
      {"smiles": "CN1CCN(C2CCN(CCOc3ccccc3F)CC2)C1=O", "Percent Effect": -15.81},
      {"smiles": "Cc1nc(CNC(=O)Nc2cc(C(F)(F)F)c[nH]c2=O)cs1", "Percent Effect": -139.2},
      {"smiles": "CC(C)Nc1ncnc2c1CCN(Cc1nccn1C)CC2.O=C(O)C(F)(F)F.O=C(O)C(F)(F)F", "Percent Effect": -41.64},
      {"smiles": "c1cnn(CCNCc2cnc(N3CCCC3)nc2)c1", "Percent Effect": -23.83},
      {"smiles": "Cn1cc(-c2ncnc3c2CCN(C(=O)c2cnccn2)CC3)cn1", "Percent Effect": -80.91},
      {"smiles": "COc1ccc(NC(=O)Nc2cnc(N3CCN(C)CC3)nc2)cc1Cl", "Percent Effect": 87.5},
      {"smiles": "COc1ccc(-n2ncc(C(C)NC3Cc4ccccc4C3)c2C)cc1", "note": "(centres undefined)", "Percent Effect": 1.566},
      {"smiles": "Cc1ccc(CN2CC[C@H]3[C@H](CC(Cn4cccn4)N3C)C2)s1.O=C(O)C(F)(F)F.O=C(O)C(F)(F)F.O=C(O)C(F)(F)F", "note": "(some centres undefined)", "Percent Effect": 62.61},
      {"smiles": "CS(=O)(=O)CCNC(=O)Nc1sc2ccccc2c1Cl", "Percent Effect": -106.1},
      {"smiles": "O=C(O)C(F)(F)F.O=C(c1cccs1)N1CCOCC2(C1)CN(c1cccnc1)C(=O)CO2", "note": "(centres undefined)", "Percent Effect": -98.48},
      {"smiles": "Cc1ccccc1C1(CNCc2cnc(N3CCOCC3)nc2)CC1", "Percent Effect": 50.04},
      {"smiles": "O=C(CC1CCc2ccccc21)N1CCC(O)(Cn2ccnc2)CC1", "note": "(centres undefined)", "Percent Effect": -24.52},
      {"smiles": "Cc1ccccc1-c1cc(NC(=O)CC(C)C)n(CCO)n1", "Percent Effect": -65.33},
      {"smiles": "Cc1cccc(NC(=O)CN2C(=O)CC(C)(C)c3ccccc32)n1", "Percent Effect": -54.59},
      {"smiles": "CCc1cc(C(=O)N2CC[C@@H](c3ccc4ccccc4c3)[C@H](O)C2)[nH]n1", "Percent Effect": 17.14},
      {"smiles": "COCCO[C@H]1CCN(Cc2ccoc2)[C@H]1Cc1cccnc1", "Percent Effect": -10.51},
      {"smiles": "CC(C)(C#N)c1ccccc1CN(CCO)Cc1ccsc1", "Percent Effect": -17.47},
      {"smiles": "CCC(=O)N1CCC2(COCc3cnc(N4CCOCC4)nc32)C1", "note": "(centres undefined)", "Percent Effect": -52.14},
      {"smiles": "CCN(C)S(=O)(=O)NCC1CCCN(Cc2ccccc2F)C1", "note": "(centres undefined)", "Percent Effect": 74.13},
      {"smiles": "CCc1ocnc1C(=O)N1CCOC(c2nc(C(C)C)n[nH]2)C1", "note": "(centres undefined)", "Percent Effect": -32.06},
      {"smiles": "CN(CCO)Cc1cc(Cl)ccc1OCC(O)CN1CCCCCC1", "note": "(centres undefined)", "Percent Effect": 81.18},
      {"smiles": "CCc1cccc(N2CCC(NC(=O)c3ccco3)CC2)c1", "Percent Effect": 59.23},
      {"smiles": "Cc1ncsc1CN1C[C@@H]2CCCO[C@@H]2[C@H](Nc2ccccn2)C1.O=C(O)C(F)(F)F.O=C(O)C(F)(F)F", "Percent Effect": -27.39},
      {"smiles": "Cc1ccc(NC(C(N)=O)c2ccc(F)cc2)cc1", "note": "(centres undefined)", "Percent Effect": -42.35},
      {"smiles": "Cc1c(C(C)NCC2CCCC2)cnn1-c1ccc(F)cc1F", "note": "(centres undefined)", "Percent Effect": 70.86},
      {"smiles": "COc1cc(CN2CC(=O)N(c3ccc(C)cc3)CC2C)cc(OC)c1", "note": "(centres undefined)", "Percent Effect": 43.44},
      {"smiles": "Cc1ccc(OCCN(C)C2CCOC2=O)cc1", "note": "(centres undefined)", "Percent Effect": -120.6},
      {"smiles": "CC(C)c1noc(CCNC(=O)N2CCN(c3cccs3)CC2)n1", "Percent Effect": -17.65},
      {"smiles": "Cc1noc(C)c1CN1C[C@@H]2C[C@@H](C)O[C@@H]2C1.O=C(O)C(F)(F)F", "Percent Effect": -81.78},
      {"smiles": "CS(=O)(=O)NC1CCN(C(=O)NCc2cccnc2)CC1", "Percent Effect": -62.74},
      {"smiles": "Fc1cnc(N2C[C@H]3CCC[C@@]3(COc3ccccn3)C2)nc1.O=C(O)C(F)(F)F.O=C(O)C(F)(F)F", "Percent Effect": 3.485},
      {"smiles": "Cc1ccccc1N1CC2(CCN(S(=O)(=O)C3CC3)C2)CC1=O", "note": "(centres undefined)", "Percent Effect": -190.8},
      {"smiles": "Cc1ccc(-n2cnnn2)cc1NCC(=O)Nc1ccccc1Cl", "Percent Effect": 78.71},
      {"smiles": "CCC[C@H]1CN(S(=O)(=O)c2cc(C)ccc2C)C[C@@H]1N", "Percent Effect": 67.41},
      {"smiles": "CC(O)CN1CCC(CN(C)CCC(=O)NC2CCCC2)CC1", "note": "(centres undefined)", "Percent Effect": -87.19},
      {"smiles": "Cl.Cn1nc(C2CCCN(Cc3ccccc3)C2)c2nccnc21", "note": "(centres undefined)", "Percent Effect": -32.54},
      {"smiles": "CCCn1ncc(CN2C[C@@H]3CCCN3C[C@H]2Cc2ccccc2)c1C", "Percent Effect": 55.8},
      {"smiles": "Cc1ccc(CN2Cc3nccn3CC(CN(C)C)C2)s1.O=C(O)C(F)(F)F.O=C(O)C(F)(F)F", "note": "(centres undefined)", "Percent Effect": -55.03},
      {"smiles": "c1ccc2oc(CN3CCCCC3Cn3cncn3)nc2c1", "note": "(centres undefined)", "Percent Effect": -88.89},
      {"smiles": "COCCN(C)C[C@@H]1CN(C(=O)NC2CCCCC2)C[C@@H]1CO", "Percent Effect": -45.61},
      {"smiles": "CC(NCc1ccccn1)c1cc2c(cc1Br)OCCO2", "note": "(centres undefined)", "Percent Effect": 22.3},
      {"smiles": "Cc1cccc(NC(=O)c2sc(C)nc2C)n1", "Percent Effect": -70.67},
      {"smiles": "Cc1cc2n(n1)CC(CNCc1ccccc1Cn1cccn1)CN2", "note": "(centres undefined)", "Percent Effect": -15.62},
      {"smiles": "Cc1ccc([C@]2(O)CC[C@H]3CN(Cc4cccnc4)C[C@H]32)nc1", "Percent Effect": -69.34},
      {"smiles": "CN1CCC2(CC1)CC(NC(=O)c1csnn1)c1ccccc1O2.O=C(O)C(F)(F)F", "note": "(centres undefined)", "Percent Effect": -14.05},
      {"smiles": "FC1(F)CCN(Cc2cccnc2)CC12CCN(c1ccccc1)C2.O=C(O)C(F)(F)F.O=C(O)C(F)(F)F.O=C(O)C(F)(F)F", "note": "(centres undefined)", "Percent Effect": 84.58},
      {"smiles": "Cc1cc(C)cc(CN2C[C@@H]3OCCN(CC(=O)N(C)C)[C@@H]3C2)c1.O=C(O)C(F)(F)F", "Percent Effect": -102.5},
      {"smiles": "CCOCC(O)CN1CCN(C(=O)c2ccc(OC)cc2)CC1", "note": "(centres undefined)", "Percent Effect": -30.2},
      {"smiles": "CC(C)C(=O)Nc1ccc2c(c1)ncn2CC(=O)NCCN(C)C", "Percent Effect": -104.6}
    ]}
  ]
}
